The whole screen tested about 5,500 compounds, of which about 2,000 (36%) were called active. About 18% were inconclusive and are not listed. No stated cut-off is given here; in the data, active means normalized growth mostly below about 0.91 (no sharp cut-off); inconclusive means no clear call, values can overlap the other calls; inactive means mostly above about 0.92. The list shows a part of the results.
Experiment: chemical genetic growth profiling, strain panel (AID 1159580);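 further: tested at 20 µM; growth read once vehicle control cultures reached saturation at 30 °C; 1 = growth at the plate median or of vehicle wells; lower values mean less growth of the strain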
Conditions: S. cerevisiae deletion strains, growth OD
[1] = locus YAL013W, strain DEP1, hits give low values
[2] = locus YDR150W, strain NUM1, hits give low values
[3] = locus YGR078C, strain PAC10, hits give low values
[4] = locus YHR030C, strain SLT2, hits give low values
[5] = locus YJR075W, strain HOC1, hits give low values
[6] = locus YMR263W, strain SAP30, hits give low values
[7] = locus YNL153C, strain GIM3, hits give low values
[8] = locus YNL322C, strain KRE1, hits give low values
[9] = locus YPL055C, strain LGE1, hits give low values
[10] = locus YPL241C, strain CIN2, hits give low values
[11] = locus YAL040C, strain CLN3, hits give low values
[12] = locus YCL061C, strain MRC1 (second series), hits give low values
[13] = locus YDR363W, strain ESC2, hits give low values
[14] = locus YER002W, strain NOP16, hits give low values
[15] = locus YNL175C, strain NOP13, hits give low values
[16] = locus YNL197C, strain WHI3, hits give low values
[17] = locus YNL224C, strain SQS1, hits give low values
[18] = locus YOR083W, strain WHI5 (second series), hits give low values

Measured: normalized growth

CCN(CC)C(=O)c1[nH]c(C)c(C)c1C
inactive: [1] 1.01 | locus YBR229C, strain ROT2, hits give low values 1 | locus YCL061C, strain MRC1, hits give low values 1.01 | locus YDL101C, strain DUN1, hits give low values 0.994 | [2] 1.01 | locus YEL061C, strain CIN8, hits give low values 0.985 | [3] 1.01 | locus YGR229C, strain SMI1, hits give low values 1.02 | [4] 1 | locus YHR087W, strain rtc3, hits give low values 0.998 | locus YJR043C, strain POL32, hits give low values 0.997 | [5] 1.01 | locus YLR039C, strain RIC1, hits give low values 1.02 | locus YLR058C, strain SHM2 (second series), hits give low values 1.01 | locus YLR085C, strain ARP6, hits give low values 1.03 | locus YLR262C, strain YPT6, hits give low values 0.995 | locus YML094W, strain GIM5, hits give low values 1.02 | locus YMR219W, strain ESC1, hits give low values 1.02 | [6] 1.01 | [7] 1 | locus YNL298W, strain CLA4 (second series), hits give low values 1.01 | [8] 0.985 | locus YNR030W, strain Alg12, hits give low values 1 | locus YOL006C, strain TOP1, hits give low values 1.04 | [9] 1.02 | [10] 0.994 | locus YPR135W, strain CTF4, hits give low values 1.06

COC(=O)[C@@H]1[C@H]2C[C@H]3c4[nH]c5ccccc5c4CCN3C[C@@H]2CC[C@@H]1O
inactive: [1] 0.98 | [11] 1.03 | [12] 0.99 | [2] 1.01 | [13] 0.981 | [14] 1 | [3] 0.987 | [5] 0.98 | [6] 0.987 | locus YMR307W, strain GAS1, hits give low values 1 | [15] 1 | [16] 0.984 | [17] 0.981 | [8] 0.952 | [18] 0.975 | [9] 0.983

O=C(O)Cc1cnc[nH]1
inactive: [1] 1.04 | [11] 1.04 | [12] 1.02 | [2] 1.04 | [13] 1.02 | [14] 1.01 | [4] 0.992 | locus YHR079C, strain IRE1, hits give low values 1.01 | locus YJL095W, strain BCK1, hits give low values 1 | locus YJR066W, strain TOR1, hits give low values 0.985 | locus YLR113W, strain HOG1, hits give low values 1 | [7] 1.03 | [15] 1 | locus YNL183C, strain NPR1, hits give low values 0.938 | [16] 1.01 | [17] 1 | [8] 1.02 | [18] 1.01 | locus YOR231W, strain MKK1, hits give low values 1 | [10] 1.01 | locus YPL256C, strain CLN2, hits give low values 1

C[C@]12CC[C@@H]3c4ccc(O)cc4CC[C@H]3[C@@H]1CC[C@@H]2O
inactive: [1] 1 | [11] 1.01 | [12] 1.01 | [2] 1.01 | [13] 1.01 | [14] 1.02 | [3] 0.999 | [5] 1.01 | [7] 0.948 | [15] 1.01 | [16] 1.03 | [17] 1.03 | [18] 0.899
